Results on 17 compounds are retold here after PubChem BioAssay (Tox21).

A short description of test [1]: qHTS assay to identify small molecule agonists of the vitamin D receptor (VDR) signaling pathway - cell viability counter screen (AID 743224; active = well fitted cell-killing curve with a large enough effect in the repeat runs; note: nearly all actives have a fitted effect of over 50% in size; note: potency is the fitted concentration of half-maximal effect). An outline of the steps: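 VDR-bla cells were preincubated 4 h at 37C/5% CO2, then exposed to compounds for 16 h. After the 2 h room-temperature bla FRET read, CellTiter-Glo was added to the same wells and luminescence read after 30 min.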

Test [2] can be described thus: qHTS assay to identify small molecule antagonists of the vitamin D receptor (VDR) signaling pathway - cell viability counter screen (AID 743225; active = well fitted cell-killing curve with a large enough effect in the repeat runs; note: nearly all actives have a fitted effect of over 50% in size). An outline of the steps:
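Luminescent cell viability (CellTiter-Glo) in VDR-bla HEK 293T cells after 16 h compound exposure at 37C in the presence of 3 nM final 1-alpha,25-dihydroxy vitamin D3.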
(In general: qHTS replaces the single test concentration by a dilution series.)

The nature of test [3]: qHTS assay to identify small molecule agonists of the NFkB signaling pathway - cell viability counter screen (AID 1159515). Note: series mostly up to about 61 µM; nearly all actives have a fitted effect of over 55% in size. The essentials:
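NFkB-bla ME-180 cells, 2,000/well, were plated overnight at 37 C, 5% CO2, then exposed to compounds in DMSO for 5 hr. After the bla FRET read, CellTiter-Glo was added to the same wells; luminescence was read after 30 min at room temperature.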

The nature of test [4]: qHTS assay to identify small molecule agonists of the endoplasmic reticulum stress response signaling pathway (AID 1159516; active = well fitted activation curve with a large enough effect in the signal ratio in the repeat runs, not every such curve was filed as active; the % refers to the signal ratio). An outline of the steps: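 CellSensor ESRE-bla HeLa cells, carrying a beta-lactamase reporter driven by the ER stress response element, were plated overnight and exposed to compounds for 5 hr at 37 C. Reporter activity was read as FRET substrate fluorescence after 2 hr at room temperature.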

A short description of test [5]: qHTS assay to identify small molecule agonists of the endoplasmic reticulum stress response signaling pathway - cell viability counter screen (AID 1159517). Note: series mostly up to about 61 µM; nearly all actives have a fitted effect of over 50% in size. An outline of the steps: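 ESRE-bla HeLa cells, 1,500 per well, seeded overnight then treated with compounds for 5 hr at 37 C. After the beta-lactamase read, viability in the same wells is measured by CellTiter-Glo luminescence after 30 min at room temperature.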

Test [6] in a line: qHTS assay to identify small molecule antagonists of the retinoid-related orphan receptor gamma (ROR-gamma) signaling pathway - cell viability counter screen (AID 1159520; active = well fitted cell-killing curve with a large enough effect in the repeat runs; note: nearly all actives have a fitted effect of over 50% in size; note: potency is the fitted concentration of half-maximal effect). An outline of the steps: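 Tet-on ROR gamma CHO cells were given compounds for 2 hr, then doxycycline hyclate at 1 uM final, and incubated 16 hr at 37 C. Viability was measured as ATP content by CellTiter-Glo luminescence.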

Test [7] is described as follows: qHTS assay to identify small molecule agonists of the AP-1 signaling pathway - cell viability counter screen (AID 1159525). Note: nearly all actives have a fitted effect of over 55% in size. Note: potency is the fitted concentration of half-maximal effect. The essentials: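 AP-1-bla ME-180 cells in Opti-MEM with 0.5% dialyzed FBS, compound exposure 5 h at 37 C in 15-point titration. Viability read in the same wells as ATP content by CellTiter-Glo luminescence, normalised to tetra-n-octylammonium bromide and DMSO controls.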

Test [8] can be described thus: qHTS assay to identify small molecule agonists of the AP-1 signaling pathway (AID 1159526).
In test [9] the target is Retinoic acid receptor RXR-alpha (Homo sapiens) (UniProt P19793). The test can be described thus: qHTS assay to identify small molecule agonists of the RXR signaling pathway (AID 1159527). Note: nearly all actives have a fitted effect of over 35% in size. An outline of the steps: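 Beta-lactamase reporter assay, agonist format. Engineered HEK 293T line, charcoal-stripped FBS at 2%, overnight (16 hr) exposure, fluorescence at 460 and 530 nm after 405 nm excitation.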

Molecules are shown by their SMILES. Results filed as inconclusive are left out. Active and inactive are the calls of the source. Unless noted, calls come from the whole dose curve.

Retinoic acid receptor RXR-alpha (Homo sapiens), sequence (P19793 whole entry, looked up): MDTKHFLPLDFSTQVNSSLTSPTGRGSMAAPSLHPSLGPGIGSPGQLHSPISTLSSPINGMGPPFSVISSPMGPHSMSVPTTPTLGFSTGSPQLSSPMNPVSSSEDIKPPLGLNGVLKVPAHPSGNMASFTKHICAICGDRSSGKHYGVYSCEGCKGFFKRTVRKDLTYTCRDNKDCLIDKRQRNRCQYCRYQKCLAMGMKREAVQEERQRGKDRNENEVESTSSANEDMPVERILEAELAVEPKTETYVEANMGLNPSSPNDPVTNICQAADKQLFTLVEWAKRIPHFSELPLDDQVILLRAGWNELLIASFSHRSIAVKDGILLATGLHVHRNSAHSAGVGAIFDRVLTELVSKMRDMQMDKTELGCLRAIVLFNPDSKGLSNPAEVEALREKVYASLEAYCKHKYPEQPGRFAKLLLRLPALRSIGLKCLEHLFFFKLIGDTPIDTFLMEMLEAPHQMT

Consider `CCC(=O)O[C@]1(C(=O)CCl)[C@@H](C)C[C@H]2[C@@H]3CCC4=CC(=O)C=C[C@]4(C)[C@@]3(F)[C@@H](O)C[C@@]21C`, for which the Potency entry in test [1], in test [2], in test [3], in test [4], in [5] and in test [6] was “inactive” in each case. Besides, the Potency result in test [7], in [8] and in test [9] was “inactive” each time.
Regarding `Cc1ccc(C(C)OC(=O)C2(C)CCC(C(=O)O)C2(C)C)cc1` (stereo unspecified), the Potency entry in test [1], in test [2], in [3], in test [4], in [5] and in test [6] was “inactive” each time. For the same compound, the Potency result in [7], in test [8] and in test [9] was “inactive” throughout.
With `O=C(O)c1ccc(-n2nc(-c3ccccc3O)nc2-c2ccccc2O)cc1`, the Potency result in test [2], in test [3], in [4], in test [5], in test [6] and in [7] was “inactive” throughout. The Potency result in [8] is “inactive”.
`C=CCOC(=O)CCC1CCCCC1`: the Potency result in test [1], in test [2], in test [3], in test [4], in test [5] and in test [6] was “inactive” in each case. Further, the Potency entry in test [7] and in test [8] was “inactive” in each case.
With `C=CC(=O)OCCOc1ccccc1`, the Potency entry in test [1], in test [2], in test [3], in [4], in test [5] and in [6] was “inactive” in each case. Besides, the Potency entry in test [7] was “inactive”.
For the compound `CC(C)Cc1ccc(C(C)C(=O)OCc2ccccn2)cc1` (stereo unspecified), the Potency entry in test [1], in [2], in test [3], in [4], in [5] and in test [6] was “inactive” each time. In addition, in test [8], the Potency result was “inactive”. The Potency in test [7] is 0.239 µM (active).
Consider `CCCCCC[C@@H](O)C/C=C\CCCCCCCC(=O)OC`, for which the Potency result in test [1], in [2], in [3], in test [4], in [5] and in [6] was “inactive” in each case. Besides, the Potency result in test [7] was “inactive”.
Regarding `O=S(=O)(Oc1ccc(Cl)cc1)c1ccccc1`, the Potency entry in test [1], in [2], in test [3], in test [4], in [5] and in test [6] was “inactive” each time. The Potency result in [7] and in test [8] was “inactive” throughout.
In the case of `CN(C)CCN(Cc1ccccc1)c1ccccn1`, the Potency result in [1], in [2], in test [3], in test [4], in [5] and in [6] was “inactive” in each case. Moreover, the Potency entry in [7] and in test [9] was “inactive” each time.
Consider `CC(C)C[C@H]1C(=O)N2CCC[C@H]2[C@]2(O)O[C@](NC(=O)[C@@H]3C=C4c5cccc6[nH]c(Br)c(c56)C[C@H]4N(C)C3)(C(C)C)C(=O)N12`, for which the Potency entry in test [2], in test [3], in test [4], in test [5], in test [6] and in [7] was “inactive” in each case. Moreover, in test [8], the Potency entry was “inactive”.
`C[N+]1(C)CCC(OC(=O)C(O)(c2ccccc2)C2CCCC2)C1` (stereo unspecified): the Potency entry in test [1], in test [2], in [3], in test [4], in test [5] and in test [6] was “inactive” in each case. For the same compound, the Potency result in test [7] and in test [8] was “inactive” throughout.
As to `Cc1ccc(C(=O)Oc2ccc(C(O)CNC(C)(C)C)cc2OC(=O)c2ccc(C)cc2)cc1` (stereo unspecified), the Potency result in test [1], in test [3], in test [4], in [5] and in test [7] was “inactive” in each case. In test [6], the Potency is 26.6 µM (active).
Take `COS(=O)(=O)C(F)(F)F`: the Potency result in test [2], in test [3], in test [4], in [5], in test [6] and in test [7] was “inactive” each time. Further, the Potency result in [9] is “inactive”.
Turning to `COc1cc(Cl)ccc1Oc1ccc(Cl)cc1Cl`, the Potency entry in [2], in [3], in test [4], in [5], in test [6] and in [7] was “inactive” each time. Also, the Potency result in [9] is “inactive”.
As for `CC[N+]1(CC)CCC(=C(c2ccccc2)c2ccccc2)C1C` (stereo unspecified), the Potency result in test [3], in test [4], in [5], in [6], in [8] and in test [9] was “inactive” in each case.
As for `CC(C)(C)OCC1CO1` (stereo unspecified), the Potency result in [1], in test [2], in test [3], in [4], in test [5] and in test [6] was “inactive” each time. Also, the Potency result in test [8] and in test [9] was “inactive” throughout.
With `CNCCCN1c2ccccc2CCc2ccccc21`, the Potency in test [1] was 15 µM (active). The Potency result in test [3], in test [4], in test [5], in [6] and in test [7] was “inactive” each time.
